From PubChem
eLon inh = inhibitors of E. coli Lon protease, primary screen, biochemical, fluorescence polarization; AID 602123, 2011; inhibition, % at 7.94 µM; purified E. coli Lon protease; 360,000 tested, 0.42% active; in the data active = inhibition above about 13%, passing the limit was not always enough
MCL1-BIM inh = inhibitors of MCL1 binding to BIM-BH3, primary screen, biochemical, fluorescence polarization | GST-MCL1 / FITC-Bim-BH3 fluorescence polarization | Induced myeloid leukemia cell differentiation protein Mcl-1 (Homo sapiens), Q07820 | 320,000 tested, 0.68% active | inhibition, % at 10.9 µM;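 active = inhibition above the mean inhibition of all tested compounds plus 3 SD, set per campaign, cut at about 40% in these data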;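 note: higher means more loss of mP so more displacement of Bim peptide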
EBV gp42 inh = Epstein-Barr virus gp42 inhibitors, primary screen, biochemical, uHTS, fluorescence polarization; Fluorescence polarization binding assay, mP read-out; inhibition, % (tested at 21.74 µM); 220,000 tested, 0.42% active; AID 1085, 2008; in the data active = inhibition above about 50%
Bcl-xL primary = inhibitors of human Bcl-xL, primary screen, biochemical, fluorescence polarization, HTS | Bcl-2-like protein 1 (Homo sapiens), Q07817 | 320,000 tested, 0.7% active | inhibition, % at 10.9 µM | GST-Bcl-xL / FITC-Bim BH3 peptide fluorescence polarization | AID 2129, 2009;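 active = inhibition above the mean of all tested compounds plus 3 SD, cutoff set per campaign, cut at about 30% in these data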;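 note: inhibitors lower millipolarization by displacing the labeled peptide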
GLD-1 TGE inh = GLD-1/TGE RNA complex disruptors, primary screen, biochemical, fluorescence polarization. Female germline-specific tumor suppressor gld-1 (Caenorhabditis elegans), Q17339. purified GLD-1 + fluorescein TGE RNA. inhibition, % at 5.96 µM. 320,000 tested, 0.44% active. AID 2280, 2010;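 active = percent inhibition above a per-plate cutoff, the plate mean of test compounds plus 3 SD, cut at about 30% in these data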
MEX-5 binding = MEX-5 zinc finger RNA-binding disruptors – biochemical, C. elegans, fluorescence polarization, MLPCN library, primary screen | MEX-5/FITC-TCR2 RNA binding; active compounds read low | activity score (negative = inhibition of binding), % at 10 µM | 300,000 tested, 0.38% active | AID 1832, 2009;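 active = inhibition past about -25% in most replicates, and total fluorescence under double the plate's negative control median, limit read from the data; inconclusive = replicates evenly split on the limit, or fluorescence at least double controls; inactive = too little inhibition in most replicates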
Target sequence (Q9XUB2 whole entry, looked up): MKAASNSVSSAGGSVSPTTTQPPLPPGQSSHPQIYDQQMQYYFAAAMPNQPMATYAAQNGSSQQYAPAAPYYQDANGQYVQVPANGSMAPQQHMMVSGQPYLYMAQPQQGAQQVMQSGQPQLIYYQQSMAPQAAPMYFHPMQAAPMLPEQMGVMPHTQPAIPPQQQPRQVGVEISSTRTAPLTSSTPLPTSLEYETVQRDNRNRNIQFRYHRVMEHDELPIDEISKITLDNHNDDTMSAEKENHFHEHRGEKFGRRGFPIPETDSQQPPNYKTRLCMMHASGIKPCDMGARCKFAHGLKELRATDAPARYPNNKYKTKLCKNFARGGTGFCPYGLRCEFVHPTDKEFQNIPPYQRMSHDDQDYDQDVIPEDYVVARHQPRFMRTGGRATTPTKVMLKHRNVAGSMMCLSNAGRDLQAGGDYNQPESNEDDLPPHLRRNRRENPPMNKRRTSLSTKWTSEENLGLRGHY
A number is an active result; i = inactive; ? = inconclusive; nt = no result shown. In the library only some 1.4% were active in any assay of this set; here they are far more common.

SMILES	eLon inh	MCL1-BIM inh	EBV gp42 inh	Bcl-xL primary	GLD-1 TGE inh	MEX-5 binding
S=c1[nH]c2ccccc2n2c(=S)[nH]nc12	i	i	nt	i	i	-41.7
Cc1ccc(/C=C/C(=O)O)cc1S(=O)(=O)N1CCc2ccccc2C1	i	i	i	i	i	i
C/C(=C\c1ccccc1F)C1Nc2cccc3cccc(c23)N1	i	i	nt	31	i	nt
C#CCn1cc(C=C2C(=O)c3ccccc3C2=O)c2ccccc21	i	nt	94.7	nt	nt	i
CCN1CCc2c(C#N)c(N3CCOCC3)nc(NCCO)c2C1	i	i	i	44.3	i	i
Cc1ccc2c(c1)C1C=CCC1C(C(=O)NCCCN1CCOCC1)N2 (stereo not given)	i	i	nt	i	i	i
CCOc1ccc(NC(=O)/C(C#N)=C/c2ccc(N3CCCC3)c(C)c2)cc1	i	i	94.0	i	i	nt
COc1ccc(NS(=O)(=O)c2ccc(Br)cc2)cn1	i	i	nt	i	i	i
COc1cccc(-c2ccc3c(N)c(C(=O)NC4CC4)sc3n2)c1	i	i	i	i	i	i
O=C(Nc1ccc(-n2cnnn2)cc1)C1CCC1	i	i	88.7	i	i	i
CCN1/C(=C2/SC(=S)N(NC(C)=O)C2=O)Sc2ccccc21	i	nt	nt	nt	nt	-46
CCN(CC)c1ccc(/C=C(/C#N)c2nc3ccccc3[nH]2)c(OC(C)C)c1	i	i	i	i	i	-33
Cc1cc(C=C2C(=O)c3ccccc3C2=O)c(C)n1-c1ccccc1	i	i	56.6	i	i	i
CCCCN(C)Cc1c(O)ccc2c(=O)c(-c3ccccc3OC)coc12	i	i	nt	i	i	i
Clc1cccc(CSc2nc3ccncc3[nH]2)c1	i	i	i	i	i	-52.0
CC[C@@]1(C(=O)OC)N[C@H](CN(C)C(=O)Nc2ccc(C)cc2)[C@@H]2C(=O)N(C)C(=O)[C@@H]21	i	nt	nt	nt	i	nt
Cc1cccc(-n2ccnc2SCC(=O)Nc2nccs2)c1	i	i	i	i	i	i
CCNC(=O)C1(C)CCN(Cc2cccc(C(F)(F)F)c2)C1 (stereo not given)	i	nt	nt	nt	nt	nt
O=C1CC(c2cccs2)Cc2nc(NC(=O)C3CC3)ncc21 (stereo not given)	i	i	i	i	i	i
Nc1ccc(S(=O)(=O)NNC(=O)C(=O)NNc2ccccn2)cc1	i	i	i	i	i	-30.3
c1coc(-c2cc(C3CCNCC3)[nH]n2)c1	i	i	i	i	i	i
CC[n+]1ccccc1/C=C/c1ccc(N(C)C)cc1	i	nt	i	nt	nt	i
O=C(Nc1cccc(Cl)c1)c1cc(N=Nc2ccc([N+](=O)[O-])cc2Cl)ccc1O	i	i	79.0	i	i	i
O=S(=O)(Nc1ccc(-c2cnco2)cc1)c1ccccc1	i	i	i	31	i	i
CN(CC(=O)Nc1ccc(Cl)cc1)CC(=O)N1CCc2ccccc21	i	nt	nt	nt	nt	nt
SMILES	eLon inh	MCL1-BIM inh	EBV gp42 inh	Bcl-xL primary	GLD-1 TGE inh	MEX-5 binding
CCOc1cc(CNCCO)cc(Br)c1OCc1cccs1	i	i	i	i	i	i
C(=N\NC(=Nc1ccccc1)c1ccccn1)/c1ccccn1	i	i	i	i	i	-54
CC(C)(C)c1ccc(/C=C2\Oc3cc(O)ccc3C2=O)cc1	i	i	nt	i	i	-27
Cc1cc(F)ccc1S(=O)(=O)N1CCCOC1CNC(=O)C(=O)NCCCN1CCOCC1 (stereo not given)	i	i	nt	i	i	i
CC(=O)Nc1ccc(NC(=O)CSc2nnc3ccc(-c4cccnc4)nn23)cc1	i	i	nt	i	i	i
O=C(c1ccco1)N1CCN(c2nc3ccccc3n3nnnc23)CC1	i	i	i	41.3	i	i
Cc1ccc(/C=C/C(=O)OCc2nc(N)nc(Nc3ccccc3C)n2)o1	i	i	85	i	i	i
COc1ccc2cc(N=Cc3nc(-c4ccc(C)cc4)oc3O)cnc2c1	i	i	i	i	i	-46.8
CC(CN1CCC(n2nccc2NC(=O)c2ccccc2Cl)CC1)c1ccccc1 (stereo not given)	i	i	nt	33.4	i	i
Cn1c(=O)c(=O)n(C)c2cc(S(=O)(=O)CCC(=O)NCc3ccccc3)ccc21	i	i	nt	i	i	i
CN(C)c1ccc(/C=N/NC(=O)c2ccccn2)cc1	i	i	i	i	i	i
O=C(Cn1cc(C(=O)C(F)(F)F)c2cc(Br)ccc21)N1CCOCC1	i	i	i	i	i	i
O=C(Cc1ccc2cccnc2c1)c1ccc(O)cc1O	i	i	i	i	i	i
Cc1cc2n(n1)C(c1c[nH]c3ccccc13)Nc1ccccc1-2 (stereo not given)	i	i	i	i	i	-32.0
COc1ccc(C(=O)NNC(=O)CSc2nnc3ccccn23)cc1OC	i	nt	nt	nt	i	nt
COc1cc(C2Nc3cccc4cccc(c34)N2)ccc1OC(C)=O	i	44.6	i	39.1	i	i
CC(=O)[C@H]1[C@H](c2cccc(Cl)c2)C(C#N)(C#N)[C@@H]2c3ccccc3C=CN21	nt	i	i	31	34	i
O=C1C([N+](=O)[O-])=C(O)c2cccc3cccc1c23	nt	nt	nt	nt	nt	-40.0
Cc1ccc(C)n1-c1sccc1C(=O)O	i	nt	i	nt	nt	-36
O=C(NCc1ccccc1)c1cc(C2COCCN2C(=O)c2ccc(Cl)cc2)on1 (stereo not given)	i	nt	nt	nt	nt	nt
C/C=C1\NC(=O)[C@H](C)NC(=O)[C@@H](NC(=O)[C@H](Cc2ccc(O)cc2)NC(=O)[C@@H](NC(=O)/C(C)=C/C)C(C)C)[C@@H](C)OC(=O)[C@H](CC(C)C)NC(=O)[C@@H](CCC(=O)O)NC1=O	i	nt	nt	nt	nt	nt
c1ccc(SC23CCCCN(CCC2)[C@]32CO2)cc1 (stereo not given in full)	i	nt	nt	nt	nt	nt
CC(=O)c1cccc(NC(=O)C2(C)Cc3c(-c4cccc(C(F)(F)F)c4)ccnc3O2)c1 (stereo not given)	i	nt	nt	nt	nt	nt
CCOc1ccccc1N(CC(=O)N1CCCC1)S(C)(=O)=O	i	i	nt	i	i	i
Cc1nn(CC(=O)N2CCN(c3ccccc3)CC2)c(=O)c2cccn12	i	i	nt	i	i	i
